Data from PubChem BioAssay AID463213 (Sanford-Burnham Center for Chemical Genomics, 2010).
The campaign covered roughly 7,400 compounds. About 4,100 (55%) were called active.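 Rule for the calls: active = inhibition of yeast growth at or above a set limit in either of two repeat tests at 20 µM; inactive = the rest.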 So high a share suggests a set chosen from earlier hits. Not all results are given here.

Assay: tim10-1 ts yeast growth inhibition, retested – single concentration, luminescence, S. cerevisiae, confirmation (AID 463213);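 note: tim10-1 mutant grown at permissive 25 °C to find synthetic lethal compounds; 0% = DMSO yeast wells and 100% = medium wells without yeast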
Details: S. cerevisiae tim10-1 ts strain growth, BacTiter-Glo, 24 h; at 20 µM; active compounds read high

inhibition, active:
CCOC(=O)Cc1csc(NC(=O)CSc2ccc(Br)cc2)n1 31.3%, O=S(=O)(Nc1cccc(Oc2ccc(Cl)cc2)n1)c1ccc(F)cc1 45%, O=[N+]([O-])c1ccc2oc(-c3cccc(O)c3)nc2c1 49.8%, COC(=O)CSc1snnc1-c1ccc(Cl)c(Cl)c1 31.9%, CC(C)(CCl)C(=O)Nc1ccc(Sc2ccc(F)cc2)cc1 51.8%, COc1ccc(CS(=O)/C(Cl)=C(/Cl)C(=O)Nc2ccc(OC)nc2)cc1 (configuration not stated) 34.8%, COc1ccc(/C=C(\C#N)C(=O)ONC2=NCCCCC2)cc1 66.8%, CC(C)(C)NC(=O)NC(=O)COC(=O)CCC1CCCCC1 37.9%, CCOc1ccccc1/C=c1\sc2nc(-c3ccco3)nn2c1=O 49.4%, O=C1C=CC(=O)N1c1ccc(N2CCCCC2)cc1 92.6%, Cc1cc(C)nc(S/C=C/C(=O)c2ccccc2)n1 71%, O=[N+]([O-])c1ccc(N/N=C2/CCCCC2c2ccccn2)c([N+](=O)[O-])c1 (configuration not stated) 38.6%, COc1ccc(C(=O)Nc2ccccc2C(=O)N/N=C/c2ccc(O)c(OC)c2)cc1 91.6%, COc1ccc(NC(=O)c2cc3nc(-c4ccccc4)cc(C)n3n2)cc1OC 33.3%, O=C(/C=C/c1cccs1)c1cc(Cl)ccc1OC(=O)N1CCOCC1 48.5%, CC(=NCc1ccco1)c1c(C(F)(F)F)[nH]n(-c2nc3ccccc3s2)c1=O 63.5%, N/C(Cc1ccc([N+](=O)[O-])cc1)=N\OC(=O)COc1ccc2ccccc2c1 74.3%, Cc1ccccc1NCC(=O)N/N=C\c1ccc([N+](=O)[O-])s1 44.2%, O=C(ON=C1CCN(S(=O)(=O)c2ccccc2)CC1)c1ccc(Cl)cc1 61%, CCOC(=O)c1c(-c2ccccc2)oc2cc(Br)c(O)cc12 39.4%, O=C(Nc1nnc(SCc2c(Cl)cccc2Cl)s1)C1CCCO1 (configuration not stated) 37%, O=C1c2ccccc2C(=O)c2c1cccc2N1CCN(Cc2ccccc2)CC1 32%, CC(=O)Oc1ccc2c(c1)C(=O)c1ccccc1C2=O 31.1%, Cc1[nH]c(=O)c(C(=O)/C=C/c2ccccc2)c2c1CCCC2 50.3%, N/C(=N\OC(=O)c1cc(-c2ccccc2)nc2ccccc12)c1ccncc1 70.7%, Cc1ccc(C(C[N+](=O)[O-])c2c(C)cc3ccccn23)cc1 (configuration not stated) 30.6%, CC(Nc1nc(C(F)(F)F)nc2ccccc12)c1cccs1 (configuration not stated) 30.1%, COc1ccc(S(=O)(=O)Nc2ccc(O)c(Sc3nc4ccccc4s3)c2)cc1 37%, O=C(c1ccc2nc(N3CCOCC3)sc2c1)N1CCN(c2ccc(Cl)cc2)CC1 41.5%, COc1ccc(CNC(=O)/C(C#N)=C/c2cccc(OC)c2OC)cc1 78.2%, O=C(/C=C/c1ccccc1)c1ccccc1O 56.2%, O=C(CSc1cccc2cccnc12)N/N=C/c1cccnc1 36%, COc1ccc(C(C[N+](=O)[O-])n2nc(C)cc2C)cc1 (configuration not stated) 38.1%, Cc1oc2cc(Br)c(O)c(Br)c2c1C(=O)c1ccccc1 36.2%, O=C1Oc2ccccc2C(=O)/C1=C/c1ccccc1O 55.9%, C=CS(=O)c1sc(Cl)c(N2CCOCC2)c1[N+](=O)[O-] (configuration not stated) 83.8%, Cc1ccc(C(=O)NC(=S)Nc2ccccc2C)cc1 29.8%, O=C(Nc1nc(-c2ccco2)c(-c2ccco2)s1)c1ccco1 65.9%, Cc1ccc2nc(N(CCN(C)C)C(=O)C3=COCCO3)sc2c1 35.6%, Cc1nonc1C(=O)N/N=C/c1ccc(O)cc1 44.9%, Cc1cccc(N=Nc2c(O)[nH]c3ccc(F)cc23)c1 51.5%, O=S(=O)(Nc1ccc(O)c2ccccc12)c1ccc(OC(F)(F)F)cc1 32.2%, O=C1c2ccccc2S(=O)(=O)N1CC(O)Cn1c2ccccc2c2ccccc21 (configuration not stated) 51.1%, O=C(NCc1ccco1)c1cccn2c(=O)c3c4c(sc3nc12)CCCC4 42.4%, CNC(=O)/C(C#N)=C/c1c(F)cccc1Cl 50.1%, CCc1cccc(CC)c1NC(=S)NCc1ccc2[nH]c(C)cc2c1 35.8%, Cc1cc(C)n(-c2nc(SCC(=O)N3CCCC3)c3c4c(sc3n2)CCCC4)n1 40.1%, N/C(=N\OC(=O)CCC1CCCCC1)c1ccccn1 45.5%, CCc1cc(C(N)=O)c(NC(=O)c2ccc(OC)cc2)s1 58.2%, O=C1Nc2ccc(Br)cc2/C1=N/N=C/C1=C(N2CCOCC2)C(=C\c2ccccc2)/CC1 59.5%

inhibition, inactive:
O=C(C(=O)N1CCc2ccccc2C1)c1c[nH]c2ccccc12 12.1%, CCOC(=O)c1c(-c2ccccc2)oc2ccc(OCC(=O)NN)cc12 15.6%, COC(=O)c1c(NC(=O)COc2ccc(Cl)cc2Cl)sc2c1CC(C)(C)NC2(C)C 14.3%, O=C(Nc1cccc(F)c1)NC1CCCCCCC1 20.1%, COc1ccc(N2CCN(C(=O)CCSCc3ccccc3F)CC2)cc1 16.8%, Cc1nn2c(c1-c1ccccc1)N=C(c1ccco1)CC2c1ccccc1 (configuration not stated) 28.9%, COc1ccc(C(=O)NC(=S)NNC(=O)c2c(-c3ccccc3)noc2C)cc1 18.1%, O=C(COC(=O)CCOc1ccccc1)Nc1cc(S(=O)(=O)N2CCCCC2)ccc1Cl 30.2%, COc1ccc(/C=C2/SC(=O)N(CCCCCC(=O)Nc3ccccc3C(=O)O)C2=S)cc1 4.8%, Cc1ccc2c(c1)C1CN(C)CCC1N2S(=O)(=O)c1ccc(Oc2ccc([N+](=O)[O-])cc2)cc1 (configuration not stated) 22.1%, COc1cc(/C=C2/C(=O)ON=C2C)ccc1OCc1ccccc1F 26.9%, CC1=CC(C)(C)Nc2ccc(OC(=O)CN3C(=O)C4CCCCC4C3=O)cc21 (configuration not stated) 22.8%, Cc1ccc(-c2csc(NC(=O)C3=COCCO3)n2)cc1C 18.2%, CNC(=O)c1csc(Cc2c(Cl)sc3ccc(Cl)cc23)n1 20.5%, O=C(Nc1nnc(-c2ccccc2)o1)c1cc(-c2cccs2)nc2ccccc12 13.9%, Cn1c(-c2sccc2OCc2cccc(C(F)(F)F)c2)n[nH]c1=S 25.1%, CCOC(=O)N1CCN(C(=O)c2cc3c(-c4ccc(Cl)cc4)nn(C)c3s2)CC1 22.4%, O=C(c1cccc(C(=O)N2CCN(c3ccc(F)cc3)CC2)c1)N1CCN(c2ccc(F)cc2)CC1 27%, C=CCNc1nc(Nc2ccc(Cl)cc2)nc(OC)n1 2.4%, O=[N+]([O-])c1ccc(N/N=C/c2ccccc2)cc1 27%, CCOC(=O)C/C(C)=N\Nc1ccc([N+](=O)[O-])cc1[N+](=O)[O-] 9.35%, COc1ccccc1CNC(=O)c1ccc(SC)cc1OC 20.9%, Cc1sc2ncnc(SCC(=O)Nc3ccc(CN4CCCC4)cc3)c2c1C 23.3%, Cc1ccc2c(c1)c1ncnc(N3CCc4ccccc4C3)c1n2C 22.1%, Cc1ccc(OS(=O)Nc2cccc3nccnc23)cc1 (configuration not stated) 25.4%, CN1c2ccccc2-c2nc3ccccc3n2C1c1ccco1 (configuration not stated) 19.8%, CCc1nc2ccc(C(=O)N3CCN(c4cccc(Cl)c4)CC3)cc2nc1CC 24.6%, CCOC(=O)c1ccccc1CN1C(=O)c2ccccc2S1(=O)=O 17.6%, CCOC(=O)/C=C/c1ccc(C(F)(F)F)cc1S(=O)(=O)NC(C)(C)C 29.9%, CCNC(=S)N(CCc1c(C)[nH]c2ccc(C)cc12)Cc1ccco1 24.5%, O=C(NCCN1C(=O)S/C(=C\c2cccnc2)C1=O)c1cccc(OC(F)F)c1 27.6%, O=[N+]([O-])c1ccc(N2CCN(c3ccc(O)cc3)CC2)c(Cl)c1 30.2%, CN(C(=O)COc1nnc(-c2cccs2)c(-c2cccs2)n1)c1ccccc1 17%, COc1ccc2c(c1)c(C(=O)N/N=C/c1cccs1)c(C)n2C 28.8%, Cc1nc2ccccc2cc1OCc1ccc(F)cc1 9.05%, COc1ccc(C(=O)/C=C/c2ccc(-c3ccccc3)cc2)cc1CSCC(=O)O 22.9%, Brc1ccc(C2=CC(c3ccco3)n3ncnc3N2)cc1 (configuration not stated) 18.9%, O=C(c1ccc(CSc2ccccc2)cc1)N1CCCCCC1 26.4%, O=C(CCc1ccc(S(=O)(=O)N2CCOCC2)cc1)Nc1ccc2ccccc2c1 28.1%, C/C(=N\NC(=S)NCc1ccccc1)C1CCCCC1 26.9%, COc1ccc(OC)c(-c2c(=O)n(OCc3ccccc3Br)c3ccccc3[n+]2[O-])c1 24.3%, CCc1nn(CCCC(=O)Nc2ccc(C)cc2C)c(=O)c2cc3occc3n12 -8.95%, NC(=O)c1sc2nc3c(c(-c4ccccc4)c2c1N)CCC3 19.1%, O=C1CC(c2ccccc2)=NN1c1ccc([N+](=O)[O-])cc1 23.8%, c1c2c(cc3sc(N4CCCCC4)nc13)OCCO2 27.8%, COc1cc(Cl)c(C)cc1NC(=O)CSc1nnc(-c2ccco2)n1CC(C)C 24.4%, COc1ccc(CCNc2cc(C)nc3c(-c4ccc(Cl)cc4)c(C)nn23)cc1OC 24%
